Structures can show the parent of a compound that is named as a salt. Values without a mark were called inactive.
Tested on: Vero E6 infected with SARS-CoV-2
Assay: SARS-CoV-2 infection rate relative to infected DMSO; higher = more infection, active = 60 or less
Settings: 24 h

Row | SMILES | SARS-CoV-2 infection rate [%]
1 | COCc1nnc(N2CC(Oc3ccc(F)cc3Cl)C2)n1-c1ccc(OC)nc1 (10 µM) | 106
2 | CNCc1cc(-c2ccccc2F)n(S(=O)(=O)c2cccnc2)c1 [vonoprazan] (10 µM) | 114
3 | CCCN(CCC)[C@H]1CCc2ccc(O)cc2C1 [7-hydroxy-DPAT] (10 µM) | 122
4 | C[C@H](CSC(=O)c1ccccc1)C(=O)N1C[C@@H](Sc2ccccc2)C[C@H]1C(=O)O [zofenopril-calcium] (10 µM) | 104
5 | CC1(C)O[C@@H]2[C@@H](CO[C@@]3(COS(N)(=O)=O)OC(C)(C)O[C@@H]23)O1 [topiramate] (10 µM) | 102
6 | OC(CCN1CCCCC1)(c1ccccc1)c1ccccc1 [pridinol] (10 µM) | 108
7 | NC1CCN(c2cccc(Cl)n2)CC1 (10 µM) | 108
8 | Cc1cccc(C)c1NC(=O)CN1CCCC1=O [nefiracetam] (10 µM) | 113
9 | COc1cc(Nc2ncc(F)c(Nc3ccc4c(n3)NC(=O)C(C)(C)O4)n2)cc(OC)c1OC (10 µM) | 124
10 | O=C(O)c1ccc2c(c1)C(=O)N(c1cccc(Oc3ccc([N+](=O)[O-])cc3)c1)C2=O (10 µM) | 99.5
11 | COc1cc(OC)nc(O[C@H](C(=O)O)C(OC)(c2ccccc2)c2ccccc2)n1 [darusentan] (10 µM) | 116
12 | CC1(COc2ccc(CC3SC(=O)NC3=O)cc2)CCCCC1 (stereo not given) [ciglitazone] (10 µM) | 110
13 | CC(=O)N[C@H]1[C@H]([C@H](O)[C@H](O)CO)OC(O)(C(=O)O)C[C@@H]1O (mixture of isomers) [aceneuramic-acid] (10 µM) | 104
14 | CCCN1C[C@H](CSC)C[C@@H]2c3cccc4[nH]cc(c34)C[C@H]21 [pergolide] (10 µM) | 78
15 | O=c1ncccn1[C@@H]1O[C@H](CO)[C@@H](O)[C@H]1O [zebularine] (10 µM) | 104
16 | CN(CCOc1ccc(NS(C)(=O)=O)cc1)CCc1ccc(NS(C)(=O)=O)cc1 [dofetilide] (10 µM) | 112
17 | O=C(O)CCCCC(=O)O [adipic-acid] (10 µM) | 105
18 | C=C(C)[C@H]1CN[C@H](C(=O)O)[C@H]1CC(=O)O [kainic-acid] (10 µM) | 79
19 | Cc1cccc(C)c1-n1c(=O)c2cnc(Nc3ccc(N4CCN(C)CC4)cc3)nc2n2c3ccccc3nc12 (0.833333 µM) | 104
20 | CC(=O)c1ccc2c(c1)C(=O)C1(CC1)O2 [spizofurone] (10 µM) | 112

Row | SMILES | SARS-CoV-2 infection rate [%]
21 | CS(=O)(=O)Nc1ccc2oc3c(OC(F)F)ccc(C(=O)Nc4c(Cl)cncc4Cl)c3c2c1 [oglemilast] (10 µM) | 92
22 | CN1CCN(C2=Cc3ccccc3Oc3ccc(Cl)cc32)CC1 (10 µM) | 106
23 | Cc1c(Cn2c(C)nc3c(C(=O)O)cc(N4CCOCC4)cc32)cccc1C(F)(F)F (0.833333 µM) | 118
24 | CCCOc1ccc2c(c1)CC[C@@H]1[C@@H]2CC[C@]2(C)[C@@H](OC)CC[C@@H]12 [promestriene] (10 µM) | 99.5
25 | O=C(c1cn(Cc2cncn2Cc2ccc(Br)cc2)cc1-c1cccc2ccccc12)N1CCOCC1 (0.833333 µM) | 94.5
26 | COc1cc(C(=O)OCCCN2CCCN(CCCOC(=O)c3cc(OC)c(OC)c(OC)c3)CC2)cc(OC)c1OC [dilazep] (0.833333 µM) | 106
27 | c1ccc(CN2CCC3(CCc4ccccc43)CC2)cc1 (10 µM) | 80.5
28 | N=C(N)NC(=N)Nc1cccc(Cl)c1 [m-chlorophenylbiguanide] (10 µM) | 108
29 | O=C(N[C@@H](Cc1c[nH]c2ccccc12)C(=O)O)c1ccc(Cl)cc1 [benzotript] (10 µM) | 104
30 | Clc1ccc2nsnc2c1NC1=NCCN1 [tizanidine] (10 µM) | 112
31 | O=C1[C@@H]2[C@H]3CC[C@H](C3)[C@@H]2C(=O)N1C[C@@H]1CCCC[C@H]1CN1CCN(c2nsc3ccccc23)CC1 [lurasidone] (10 µM) | 96.5
32 | CC1=C(C(=O)Nc2cc3cn[nH]c3cc2F)C(c2ccc(C(F)(F)F)cc2)CC(=O)N1 (stereo not given) (10 µM) | 99
33 | CN[C@@H](C)C(=O)N[C@H](C(=O)N1CCC[C@H]1c1nc(C(=O)c2ccc(F)cc2)cs1)C1CCCCC1 (10 µM) | 87
34 | Cn1cc(-c2ccc(F)c(C(F)(F)F)c2)nc1C1CCN(c2ncnc3[nH]ncc23)CC1 (10 µM) | 110
35 | CC(=O)c1ccc(S(=O)(=O)NC(=O)NC2CCCCC2)cc1 [acetohexamide] (10 µM) | 100
36 | CCOC(=O)c1cnc2c(cnn2CC)c1NN=C(C)C [etazolate] (10 µM) | 100
37 | Nc1ncnc2c1ncn2[C@@H]1O[C@H](C[C@@H](N)CC[C@H](N)C(=O)O)[C@@H](O)[C@H]1O [sinefungin] (10 µM) | 109
38 | Cc1nn(-c2ccccc2)c(C)c1/C=N/N1CCN(Cc2ccccc2)CC1 (10 µM) | 117
39 | COc1cccc2c1C(=O)c1c(O)c3c(c(O)c1C2=O)C[C@@](O)(C(=O)CO)C[C@@H]3O[C@H]1C[C@H](N)[C@@H](O)[C@H](C)O1 [Epirubicin Hydrochloride] (10 µM) | 108
40 | CCCOc1ccc2[nH]cc(C3=CCNCC3)c2n1 (10 µM) | 96

Reference: the supplement of paper PMC13380429
